Screening results (PubChem BioAssay)
Hits are enriched below; roughly 6% of the tested compounds scored in any of these assays.
Tau fluor counter: counter-screen for tau fibril formation inhibitors | Potency, µM (series often up to 57.7 µM) | tau K18 P301L Alexa594 fluorescence, heparin fibrillization | actives 0.93% (n = 280,000); further: nearly all actives have a fitted effect of over 55% in size
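Human tau K18 P301L (15 uM unlabeled, 0.24 uM Alexa 594-labeled) in 100 mM sodium acetate pH 7 with 20 uM heparin, 6 hr at 37 C. ThT 30 uM added, 1 hr ambient; Alexa 594 FP and total fluorescence read at 555/632 nm.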
Sfp PPTase inh: inhibitors of Bacillus subtilis Sfp phosphopantetheinyl transferase; Biochemical Sfp PPTase activity, qHTS; Potency, µM, actives largely listed as inhibitors; actives 3.5% (n = 310,000); AID 1490;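 further: the enzyme is Sfp with the accession as filed and its product quenches rhodamine fluorescence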
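With Hepes-Na pH 7.6 buffer containing 10 mM MgCl2, Sfp (15 nM) modified BHQ-2-YbbR (12.5 uM) using rhodamine-CoA (5 uM). Two reads 30 minutes apart at 525/598 nm yielded each well's rate.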
Tau FP inhib: blocks human tau fibril formation measured by polarization; P10636; K18 P301L tau heparin fibrillization, Alexa594 FP, 6 h; Potency, µM (doses to about 57.7 µM), usual class: inhibitors; actives 0.39% (n = 280,000); further: nearly all actives have a fitted effect of over 55% in size
Target sequence (P10636 561-689 P618L limits assumed): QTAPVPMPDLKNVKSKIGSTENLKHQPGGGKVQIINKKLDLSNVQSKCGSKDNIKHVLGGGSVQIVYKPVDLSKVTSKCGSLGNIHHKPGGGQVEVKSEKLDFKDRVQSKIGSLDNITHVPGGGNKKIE
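K18 P301L tau (15 uM unlabeled/0.24 uM Alexa 594-labeled, final) + compound + heparin 20 uM final; 100 mM NaOAc pH 7; 6 hr 37 C; ThT 30 uM final added, 1 hr RT; FP ex 555/em 632 nm.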
VDR inhibitor: blocks the human vitamin D receptor. AID 504847. P11473. Potency, µM, usual class: inhibitors. actives 0.93% (n = 400,000). VDR-SRC2-3 peptide fluorescence polarization, 2 h
Target sequence (P11473 whole entry, looked up): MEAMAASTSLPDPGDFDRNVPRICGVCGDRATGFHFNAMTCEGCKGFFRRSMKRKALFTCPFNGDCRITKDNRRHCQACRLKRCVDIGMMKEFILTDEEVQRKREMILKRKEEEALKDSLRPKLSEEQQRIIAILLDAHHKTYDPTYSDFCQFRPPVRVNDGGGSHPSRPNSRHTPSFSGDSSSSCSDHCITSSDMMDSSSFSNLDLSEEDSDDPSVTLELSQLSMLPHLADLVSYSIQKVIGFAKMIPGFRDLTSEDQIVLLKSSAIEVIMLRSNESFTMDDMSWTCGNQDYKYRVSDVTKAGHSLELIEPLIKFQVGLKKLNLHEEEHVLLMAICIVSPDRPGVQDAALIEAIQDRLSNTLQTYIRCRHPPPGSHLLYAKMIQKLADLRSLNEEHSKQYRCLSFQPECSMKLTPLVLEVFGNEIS
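FP read-out; VDR + SRC2-3 coactivator peptide; 23 nl compound by pintool; 2 h RT incubation; reagents held at 4 deg C, protected from light.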
PLK1 PBD inh: inhibitors of human PLK1 polo-box domain binding; P53350; Potency, µM, most hits filed as inhibitors; Plk1 PBD binding of FITC phosphopeptide, fluorescence polarization; actives 2.8% (n = 360,000); AID 720504; further: series mostly up to about 57 µM; nearly all actives have a fitted effect of over 65% in size
Tau ThT inhib: tau fibrillization inhibition (ThT binding); recombinant tau K18 P301L, heparin-induced fibrillization, ThT fluorescence; Potency, µM (doses to about 57.4 µM), usual class: inhibitors; actives 2.1% (n = 270,000); AID 1460; further: nearly all actives have a fitted effect of over 55% in size
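ThT emission at 510 nm, taken 1 hr after adding 30 uM dye, quantifies aggregates formed when 20 uM heparin acts on human tau K18 P301L for 6 hr at 37 C.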
Each line names hits and unclear results; the compound was inactive in the other large screens; [ ] = another dose, or the depositor's remark. The call rests on the fitted dose curve; in most records, active means well fitted curve in the direction sought with a large enough effect; inconclusive means small, poorly fitted or top-dose-only effect, or another doubt; inactive means no such curve, though single readings can be large; an effect the other way counts as inactive or inconclusive.

COc1ccc(Cn2cc(C(=O)c3ccc(C)c(C)c3)c(=O)c3ccccc32)cc1	none (no result: Sfp PPTase inh, PLK1 PBD inh)
CCn1ncc(/C=C2/SC(=S)NC2=O)c1C	none
NC(=O)C1CCN(c2cc(Cl)nc(N)n2)CC1	VDR inhibitor 79µM, PLK1 PBD inh 8.4µM
CCCCCOc1ccc(C2C(C(=O)c3ccc(C)o3)=C(O)C(=O)N2c2cc(C)on2)cc1 (stereo not given)	VDR inhibitor 71µM, PLK1 PBD inh inconclusive (no result: Tau fluor counter, Tau FP inhib, Tau ThT inhib)
CCOC(=O)CNC(=O)CNC(=O)c1ccc(OC)cc1	none
CCCN(CCC)C(=O)Cn1c(=O)n(-c2ccccc2)c(=O)c2c3c(sc21)CCCC3	none (no result: Sfp PPTase inh, PLK1 PBD inh)
Cc1ccc([C@H]2C(C(=O)O)=CC[C@@H](c3ccc(C(C)C)cc3)N2S(=O)(=O)c2ccc(C)cc2)cc1	PLK1 PBD inh 24µM (no result: Tau fluor counter, Sfp PPTase inh, Tau FP inhib, Tau ThT inhib)
CCOC(=O)Cc1csc(N/C(=N/S(=O)(=O)c2ccc(Cl)cc2)c2ccccc2)n1	VDR inhibitor inconclusive, PLK1 PBD inh 21µM
C=CCOC(=O)c1[nH]c2c(c1C)C(=O)CC(c1ccco1)C2 (stereo not given)	Sfp PPTase inh inconclusive, VDR inhibitor 79.4µM, PLK1 PBD inh inconclusive, Tau ThT inhib inconclusive
COc1cccc(-c2cc(NCc3ccccc3OC)ncn2)c1	none (no result: Tau fluor counter, Tau FP inhib, PLK1 PBD inh, Tau ThT inhib)
C(=N\Nc1ccccc1)/c1nc2ccccc2s1	Tau fluor counter 13µM[quencher], Tau FP inhib inconclusive, Tau ThT inhib inconclusive
O=C(Nc1ccc(S(=O)(=O)N2CCOCC2)cc1)C1CCN(S(=O)(=O)c2ccccc2)CC1	none (no result: Tau fluor counter, Sfp PPTase inh, Tau FP inhib, Tau ThT inhib)
COc1ccc(OC)c(-c2cc(C(=O)Nc3ccc(C)c(C)c3)no2)c1	Tau fluor counter inconclusive, Tau FP inhib inconclusive (no result: Sfp PPTase inh, PLK1 PBD inh)
COc1ncnc2c1ncn2CCCNCCCN1CCCC1=O	none (no result: Tau fluor counter, Sfp PPTase inh, Tau FP inhib, VDR inhibitor, Tau ThT inhib)
c1ccc2c(c1)CC(N1CCN(c3cccc4c3OCCO4)CC1)C2	none (no result: PLK1 PBD inh)
CCOc1ccc(NC(=O)CN2C(=O)COc3ccc(S(=O)(=O)N4CCCCC4)cc32)cc1	PLK1 PBD inh 27µM (no result: Tau fluor counter, Tau FP inhib, Tau ThT inhib)
COCCn1cnc2c1-c1ccc(OC)c(c1)OC/C=C\COc1cccc-2c1	none (no result: Tau fluor counter, Tau FP inhib, PLK1 PBD inh, Tau ThT inhib)
Cc1ccccc1CN1C(=O)c2ccccc2S(=O)c2ccc(C(=O)NCc3ccco3)cc21 (stereo not given)	none (no result: Sfp PPTase inh, PLK1 PBD inh)
CC(C)(C)OC(=O)N1CCC(c2cc(=O)n3[nH]cc(C(=O)Nc4ccc(F)c(Cl)c4)c3n2)CC1	PLK1 PBD inh 24µM, Tau ThT inhib inconclusive
O=C(CCCSc1ccccc1)Nc1nc(-c2ccco2)c(-c2ccco2)s1	Tau fluor counter inconclusive, Sfp PPTase inh 16µM, Tau ThT inhib inconclusive
Cc1ccc(C2C(C(N)=S)=C(N)OC3=C2C(=O)CC(C)(C)C3)cc1 (stereo not given)	Sfp PPTase inh 3.5µM, VDR inhibitor inconclusive, Tau ThT inhib inconclusive
O=[N+]([O-])c1cc(S(=O)(=O)C(F)(F)F)ccc1Sc1nc2ccccc2[nH]1	Tau fluor counter 13µM[quencher], VDR inhibitor inconclusive, PLK1 PBD inh inconclusive, Tau ThT inhib 25µM
O=C1c2cccc3c(Nc4ccccc4Cl)c([N+](=O)[O-])cc(c23)C(=O)N1CCO	Tau fluor counter inconclusive, VDR inhibitor inconclusive, Tau ThT inhib 11µM
O=C(CCCn1c2ccccc2c(=O)c2ccccc21)Nc1ccc(F)cc1Cl	Tau ThT inhib inconclusive (no result: Sfp PPTase inh, PLK1 PBD inh)
CCOc1cc(-c2nc3ccccc3s2)ccc1O	Tau fluor counter 20µM[quencher], Tau ThT inhib inconclusive
Cc1cccc(C)c1-n1ncc(C(=O)N2CCN(c3ccccc3)CC2)c1C1CCN(C(=O)OC(C)(C)C)CC1	Tau ThT inhib inconclusive (no result: Sfp PPTase inh, PLK1 PBD inh)
CN1C(=O)/C(=C\c2cccc(OCc3ccccc3)c2)SC1=S	none (no result: Tau fluor counter, Tau FP inhib, Tau ThT inhib)
CCCOC(=O)c1ccc(NC(=O)C2C3C=CC(O3)C2C(=O)O)cc1 (stereo not given)	Sfp PPTase inh 79µM
Cc1ccc(S(=O)(=O)N2[C@@H](c3ccc(Cl)cc3)C(C(=O)O)=CC[C@H]2c2ccc(C(C)C)cc2)cc1	PLK1 PBD inh 19µM (no result: Tau fluor counter, Sfp PPTase inh, Tau FP inhib, Tau ThT inhib)
COc1cc(/C=C2\SC(=Nc3ccccc3)N(CCc3c[nH]c4ccccc34)C2=O)ccc1OC(C)C(=O)O (stereo not given)	Tau fluor counter inconclusive, VDR inhibitor inconclusive, PLK1 PBD inh inconclusive, Tau ThT inhib inconclusive
CCOc1ccc2c(c1)C(=O)c1cc(OCC(=O)O)ccc1-2	Tau ThT inhib 11µM
O=C(Nc1cccc(Oc2ccc(C(=O)O)c(C(=O)O)c2)c1)c1ccc(-c2ccccc2)cc1	PLK1 PBD inh 19µM (no result: Tau ThT inhib)
